Experimental data: PubChem BioAssay (Tox21)
Values joined by “and” are separate entries in the source; they are usually repeats but may differ in a detail not shown here. Equal entries are not always repeated. Records with an inconclusive call do not appear. Where a call stands in place of a potency, no number is given. More than one record can exist for a structure, and the calls need not agree. Active and inactive are the calls of the source. Calls follow the shape of the full dose curve.
Potency is read from the fitted curve at half-maximal effect.

Test: p53 small molecule agonists, cell-based qHTS assay with human liver microsomes: qHTS cell viability counter screen (AID 1963579); also: nearly all actives have a fitted effect of over 45% in size
Conditions: p53RE-bla HCT-116 viability, ATP luminescence, 16 h, HLM; series mostly up to 66 µM
From the text: National Center for Advancing Translational Sciences [NCATS]
Division of Preclinical Innovation [DPI]
U.S. Environmental Protection Agency [EPA]
National Institutes of Environmental Health Sciences [NIEHS]
National Toxicology Program [NTP]
U.S. Food and Drug Administration [FDA]
p53, a tumor suppressor protein, is activated following cellular insult, including DNA damage and other cellular stresses. The activation of p53 regulates cell fate by inducing DNA repair, cell cycle arrest, apoptosis, or cellular senescence. The activation of p53, therefore, is a good indicator of DNA damage and other cellular stresses. […] The activation of the reporter gene under culture conditions can be detected by fluorescence intensity. This cell line was used to screen the Tox21 10K compound library in the condition of presence of human liver microsomes and to identify agonists that activate the p53 signaling pathway after in vitro metabolic activation (Ooka et al., Archive of Toxicology 96:1975-1987, 2022).
Tox21 Assay Protocol Summary:
The p53RE-bla cells were dispensed at 4,000cells/3ul/well in 1536-well black-clear bottom plates. After the assay plates were incubated at 37 C, 5% CO2 incubator for 5 hours, 23 nL of compounds dissolved in DMSO, positive controls or DMSO only was transferred to the assay plate. Following compound addition, 3 uL of human liver microsomes (XenoTech, Kansas City, KS) at final concentration of 0.5 mg/mL and 1uL of B-Nicotinamide adenine dinucleotide 2'-phosphate (NADPH) at final concentration of 0.5 mg/mL were transferred to the assay plate. The plates were incubated at 37 C for 16 hours. 1 uL of LiveBLAzer detection mixture was added to each well and the plates were incubated at room temperature in the dark for 2 h. Fluorescence intensity at 460 and 530 nm emission and 405 nm excitation were measured by an Envision plate reader. For cell viability readout that measures cytotoxicity, 4 ul/well of CellTiter-Glo reagent was added into the assay plates using a Flying Reagent Dispenser. After 30 min incubation at room temperature, the luminescence intensity in the plates was measured using a ViewLux plate reader.
In the case of Cc1ccc(N)c(S(=O)(=O)O)c1, the Potency is reported as “inactive”.
In the case of CC(C)[N+](C)(CCOC(=O)C1c2ccccc2Oc2ccccc21)C(C)C, the Potency is reported as “inactive”.
With CCCCCCCCCCO the Potency was “inactive”.
In the case of COc1cc(C=O)ccc1O, the Potency is reported as “inactive”.
In the case of COc1ccc(CN(CCN(C)C)c2ccccn2)cc1, the Potency is reported as “inactive”.
In the case of CCCCC(CC)CO (stereo not given), the Potency is reported as “inactive”.
In the case of CC1=C(/C=C/C(C)=C/C=C/C(C)=C/C(=O)Nc2ccc(O)cc2)C(C)(C)CCC1, the Potency is reported as 41.8 µM (active) and inactive.
For CC(C)=CCC/C(C)=C/C=O, the Potency was “inactive”.
With CC(=O)Nc1ccc(C(=O)O)cc1 the Potency was “inactive”.
With COCCCN the Potency was “inactive”.
With CCCCCCCCCCCC[N+](C)(C)Cc1ccccc1 the Potency was 44.9 µM (active) and 49.7 µM (active) and 19.9 µM (active).
With CCCCCCCCCCCCCCCCO the Potency was “inactive”.
In the case of CC(=O)OCC(=O)[C@@]12N=C(C)O[C@@H]1C[C@H]1[C@@H]3CCC4=CC(=O)C=C[C@]4(C)[C@H]3[C@@H](O)C[C@@]12C, the Potency is reported as “inactive”.
With NC(N)=NC(=O)c1nc(Cl)c(N)nc1N the Potency was “inactive”.
For C[C@]12C=CC(=O)C=C1CC[C@@H]1[C@@H]2C(=O)C[C@@]2(C)[C@H]1CC[C@]2(O)C(=O)CO, the Potency was “inactive”.
For C=C(C)C(N)=O, the Potency was “inactive”.
For O=C1CCCC1, the Potency was “inactive”.
With CN(C)CCOC(=O)COc1ccc(Cl)cc1 the Potency was “inactive”.
For CC1(C)CC(N)CC(C)(CN)C1 (stereo not given), the Potency was “inactive”.
For CCOC(=O)C(C#N)=C(c1ccccc1)c1ccccc1, the Potency was “inactive”.
With COc1ccc(C(=O)c2ccccc2)c(O)c1 the Potency was “inactive”.
For CCCCOC(=O)COc1ccc(Cl)cc1Cl, the Potency was “inactive”.
For COCc1c(C(C)C)nc(C(C)C)c(/C=C/[C@@H](O)C[C@@H](O)CC(=O)O)c1-c1ccc(F)cc1, the Potency was “inactive”.
In the case of NC(N)=O, the Potency is reported as “inactive”.
With CC(=O)Oc1ccc(C)cc1 the Potency was “inactive”.
With COC(=O)c1cccc(C(=O)OC)c1 the Potency was “inactive”.
With CCC(C)(C)C(=O)O[C@H]1C[C@@H](C)C=C2C=C[C@H](C)[C@H](CC[C@@H]3C[C@@H](O)CC(=O)O3)[C@H]21 the Potency was “inactive”.
With C/C=C/C=C/C(=O)O the Potency was “inactive”.
For O=C1CCCCCCCCCCC1, the Potency was “inactive”.
With Cc1ccc(C)c(O)c1C the Potency was “inactive”.
In the case of Cc1ccc([N+](=O)[O-])cc1N, the Potency is reported as “inactive”.
For CCCC(O)C(CC)CO (stereo not given), the Potency was “inactive”.
For CC(O)CO (stereo not given), the Potency was “inactive”.
With C=C(C#N)C(=O)OCC the Potency was “inactive”.
With Cc1ccccc1Cl the Potency was “inactive”.
In the case of c1ccc2c(c1)ccc1cc3c(ccc4ccccc43)cc12, the Potency is reported as “inactive”.
In the case of COc1ccc(CCC(C)=O)cc1, the Potency is reported as “inactive”.
For Brc1ccc(Oc2ccc(Br)cc2)cc1, the Potency was “inactive”.
For Cc1cccc(C)c1O, the Potency was “inactive”.
For C=CCNC(N)=S, the Potency was “inactive”.
